Test in all cases: PBM; 200 nM protein, PBS
What all share (conditions): dsDNA, one strand shown

Assay [1] deals with CRX (Homo sapiens, UniProt O43186 26-111).
For assay [2], the target named is CRX (Homo sapiens, UniProt O43186 26-111, E42D).
For assay [3], the target named is CRX (Homo sapiens, UniProt O43186 26-111, R41L).
For assay [4], the target named is T1, NKX2-4 (Homo sapiens, UniProt Q9H2Z4 175-261, P217L).
T1 sequence: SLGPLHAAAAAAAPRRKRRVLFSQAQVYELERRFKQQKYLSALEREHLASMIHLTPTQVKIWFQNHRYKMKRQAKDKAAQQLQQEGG

Assay [5] addresses HOXA4 (Homo sapiens, UniProt Q00056 201-287, W262R).
In assay [6] the target is T2, NKX2-4 (Homo sapiens, UniProt Q9H2Z4 175-261, T231S).
T2 sequence: T1 sequence with L43P, T57S

Assay [7] addresses T3, NKX2-4 (Homo sapiens, UniProt Q9H2Z4 175-261).
T3 sequence: T1 sequence with L43P

Assay [8] addresses HOXA4 (Homo sapiens, UniProt Q00056 201-287, R217L).
Assay [9] addresses HOXA4 (Homo sapiens, UniProt Q00056 201-287).
In assay [10] the target is T4, NKX2-4 (Homo sapiens, UniProt Q9H2Z4 175-261, R246Q).
T4 sequence: T1 sequence with L43P, R72Q

Assay [11] addresses HOXA4 (Homo sapiens, UniProt Q00056 201-287, W262F).
Assay [12] addresses HOXB9 (Homo sapiens, UniProt P17482 171-250, T197M).
Assay [13] addresses HOXB9 (Homo sapiens, UniProt P17482 171-250).
Assay [14] concerns the target HOXB9 (Homo sapiens, UniProt P17482 171-250, R186Q).
In assay [15] the target is HOXC9 (Homo sapiens, UniProt P31274 178-260, K195R).
In another assay the target is T5, NKX2-6 (Homo sapiens, UniProt A6NCS4 118-204, R150C).
T5 sequence: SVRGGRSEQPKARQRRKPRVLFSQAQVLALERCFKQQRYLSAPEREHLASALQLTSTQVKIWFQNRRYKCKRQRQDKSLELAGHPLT

For assay [16], the target named is HOXC9 (Homo sapiens, UniProt P31274 178-260).
Assay [17] concerns the target ALX1 (Homo sapiens, UniProt Q15699 118-204, L144V).
Assay [18] deals with HOXC9 (Homo sapiens, UniProt P31274 178-260, R193K).
Assay [19] deals with ALX1 (Homo sapiens, UniProt Q15699 118-204, L144R).
The target in assay [20] is HOXC9 (Homo sapiens, UniProt P31274 178-260, R222W).
Assay [21] concerns the target ALX1 (Homo sapiens, UniProt Q15699 118-204).
In assay [22] the target is MSX2 (Homo sapiens, UniProt P35548 130-214, R199I).
Assay [23] addresses MSX2 (Homo sapiens, UniProt P35548 130-214).
Assay [24] deals with MSX2 (Homo sapiens, UniProt P35548 130-214, F161Y).

Positions count from the first letter of the chain named.

Sequence of CRX (Homo sapiens, UniProt O43186 26-111) (O43186 26-111): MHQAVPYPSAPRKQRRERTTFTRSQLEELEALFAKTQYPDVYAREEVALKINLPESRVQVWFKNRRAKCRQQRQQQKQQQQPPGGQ
Sequence of CRX (Homo sapiens, UniProt O43186 26-111, E42D) (O43186 26-111 E42D): as the sequence (O43186 26-111) above, with E17D counted along it
Sequence of CRX (Homo sapiens, UniProt O43186 26-111, R41L) (O43186 26-111 R41L): as the sequence (O43186 26-111) above, with R16L counted along it
Sequence of HOXA4 (Homo sapiens, UniProt Q00056 201-287, W262R) (Q00056 201-287 W262R): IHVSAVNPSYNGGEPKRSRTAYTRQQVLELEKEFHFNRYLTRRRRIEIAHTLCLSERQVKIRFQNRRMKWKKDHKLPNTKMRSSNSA
Sequence of HOXA4 (Homo sapiens, UniProt Q00056 201-287, W262F) (Q00056 201-287 W262F): as the sequence (Q00056 201-287 W262R) above, with R62F counted along it
Sequence of HOXC9 (Homo sapiens, UniProt P31274 178-260, R222W) (P31274 178-260 R222W): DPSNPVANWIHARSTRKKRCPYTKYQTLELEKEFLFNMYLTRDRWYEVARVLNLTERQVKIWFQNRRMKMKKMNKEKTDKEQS
Sequence of HOXC9 (Homo sapiens, UniProt P31274 178-260, K195R) (P31274 178-260 K195R): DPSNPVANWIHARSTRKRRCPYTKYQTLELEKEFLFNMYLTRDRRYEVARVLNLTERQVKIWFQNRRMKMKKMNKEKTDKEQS
Sequence of HOXC9 (Homo sapiens, UniProt P31274 178-260, R193K) (P31274 178-260 R193K): as the sequence (P31274 178-260 R222W) above, with R16K, W45R counted along it
Sequence of HOXA4 (Homo sapiens, UniProt Q00056 201-287) (Q00056 201-287): as the sequence (Q00056 201-287 W262R) above, with R62W counted along it
Sequence of HOXC9 (Homo sapiens, UniProt P31274 178-260) (P31274 178-260): as the sequence (P31274 178-260 R222W) above, with W45R counted along it
Sequence of HOXA4 (Homo sapiens, UniProt Q00056 201-287, R217L) (Q00056 201-287 R217L): as the sequence (Q00056 201-287 W262R) above, with R17L, R62W counted along it
Sequence of MSX2 (Homo sapiens, UniProt P35548 130-214) (P35548 130-214): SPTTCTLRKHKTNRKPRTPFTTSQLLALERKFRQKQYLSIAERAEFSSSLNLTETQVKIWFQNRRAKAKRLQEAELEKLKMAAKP
Sequence of ALX1 (Homo sapiens, UniProt Q15699 118-204, L144V) (Q15699 118-204 L144V): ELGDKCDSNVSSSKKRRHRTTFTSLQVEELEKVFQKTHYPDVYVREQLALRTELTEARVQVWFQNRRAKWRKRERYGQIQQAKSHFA
Sequence of ALX1 (Homo sapiens, UniProt Q15699 118-204, L144R) (Q15699 118-204 L144R): as the sequence (Q15699 118-204 L144V) above, with V27R counted along it
Sequence of HOXB9 (Homo sapiens, UniProt P17482 171-250) (P17482 171-250): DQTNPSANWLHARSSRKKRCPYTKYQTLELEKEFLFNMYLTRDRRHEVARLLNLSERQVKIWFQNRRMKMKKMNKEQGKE
Sequence of ALX1 (Homo sapiens, UniProt Q15699 118-204) (Q15699 118-204): as the sequence (Q15699 118-204 L144V) above, with V27L counted along it
Sequence of MSX2 (Homo sapiens, UniProt P35548 130-214, R199I) (P35548 130-214 R199I): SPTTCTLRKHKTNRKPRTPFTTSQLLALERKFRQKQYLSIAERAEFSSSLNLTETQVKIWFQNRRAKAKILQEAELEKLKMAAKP
Sequence of HOXB9 (Homo sapiens, UniProt P17482 171-250, T197M) (P17482 171-250 T197M): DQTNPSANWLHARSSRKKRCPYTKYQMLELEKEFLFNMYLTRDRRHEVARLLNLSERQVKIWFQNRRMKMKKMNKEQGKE
Sequence of MSX2 (Homo sapiens, UniProt P35548 130-214, F161Y) (P35548 130-214 F161Y): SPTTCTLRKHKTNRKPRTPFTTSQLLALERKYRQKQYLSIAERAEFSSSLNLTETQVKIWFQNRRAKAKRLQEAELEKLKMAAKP
Sequence of HOXB9 (Homo sapiens, UniProt P17482 171-250, R186Q) (P17482 171-250 R186Q): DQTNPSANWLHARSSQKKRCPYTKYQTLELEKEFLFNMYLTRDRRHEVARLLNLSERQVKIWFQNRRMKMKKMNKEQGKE

Regarding GAATAAAC, the binding signal was 10 upbm affinity estimate (log intensity, higher = more binding, comparable within an allelic series) with CRX [1]; 9.83 upbm affinity estimate (log intensity, higher = more binding, comparable within an allelic series) in the assay with CRX [2]; 9.51 upbm affinity estimate (log intensity, higher = more binding, comparable within an allelic series) with CRX [3].

As for CAGTCCCG, the binding signal in the assay with NKX2-4 [4] was 9.58 upbm affinity estimate (log intensity, higher = more binding, comparable within an allelic series); with HOXA4 [5] it was 9.96 upbm affinity estimate (log intensity, higher = more binding, comparable within an allelic series); with NKX2-4 [6], 9.49 upbm affinity estimate (log intensity, higher = more binding, comparable within an allelic series); with NKX2-4 [7] it was 9.67 upbm affinity estimate (log intensity, higher = more binding, comparable within an allelic series); with HOXA4 [8] it was 9.95 upbm affinity estimate (log intensity, higher = more binding, comparable within an allelic series); with HOXA4 [9] it was 9.91 upbm affinity estimate (log intensity, higher = more binding, comparable within an allelic series). Also, the binding signal in the assay with NKX2-4 [10] is 9.57 upbm affinity estimate (log intensity, higher = more binding, comparable within an allelic series); with HOXA4 [11], 10 upbm affinity estimate (log intensity, higher = more binding, comparable within an allelic series).

In the case of CGAACCTC, the binding signal was 8.5 upbm affinity estimate (log intensity, higher = more binding, comparable within an allelic series) with CRX [1]; 8.36 upbm affinity estimate (log intensity, higher = more binding, comparable within an allelic series) with CRX [2]; 8.33 upbm affinity estimate (log intensity, higher = more binding, comparable within an allelic series) with CRX [3].

Take CTGGGGGC: the binding signal in the assay with NKX2-4 [4] is 9.39 upbm affinity estimate (log intensity, higher = more binding, comparable within an allelic series); with HOXB9 [12], 8.38 upbm affinity estimate (log intensity, higher = more binding, comparable within an allelic series); with NKX2-4 [6], 9.45 upbm affinity estimate (log intensity, higher = more binding, comparable within an allelic series); in the assay with NKX2-4 [7] it was 9.5 upbm affinity estimate (log intensity, higher = more binding, comparable within an allelic series); in the assay with HOXB9 [13], 8.3 upbm affinity estimate (log intensity, higher = more binding, comparable within an allelic series); in the assay with NKX2-4 [10], 9.37 upbm affinity estimate (log intensity, higher = more binding, comparable within an allelic series). In addition, the binding signal with HOXB9 [14] is 8.44 upbm affinity estimate (log intensity, higher = more binding, comparable within an allelic series).

Regarding GCTGCCGA, the binding signal in the assay with NKX2-4 [4] is 9.14 upbm affinity estimate (log intensity, higher = more binding, comparable within an allelic series); in the assay with HOXC9 [15], 9.65 upbm affinity estimate (log intensity, higher = more binding, comparable within an allelic series); in the assay with NKX2-4 [6] it was 9.11 upbm affinity estimate (log intensity, higher = more binding, comparable within an allelic series); in the assay with NKX2-4 [7], 9.11 upbm affinity estimate (log intensity, higher = more binding, comparable within an allelic series); with NKX2-6, 9.17 upbm affinity estimate (log intensity, higher = more binding, comparable within an allelic series); with HOXC9 [16], 9.69 upbm affinity estimate (log intensity, higher = more binding, comparable within an allelic series). The binding signal is 6.5 upbm affinity estimate (log intensity, higher = more binding, comparable within an allelic series) with ALX1 [17]; 9.57 upbm affinity estimate (log intensity, higher = more binding, comparable within an allelic series) in the assay with HOXC9 [18]; 6.4 upbm affinity estimate (log intensity, higher = more binding, comparable within an allelic series) with ALX1 [19]; 9.29 upbm affinity estimate (log intensity, higher = more binding, comparable within an allelic series) with NKX2-4 [10]; 9.8 upbm affinity estimate (log intensity, higher = more binding, comparable within an allelic series) with HOXC9 [20]; 6.43 upbm affinity estimate (log intensity, higher = more binding, comparable within an allelic series) with ALX1 [21].

Take GCGACCGC: the binding signal is 9.58 upbm affinity estimate (log intensity, higher = more binding, comparable within an allelic series) with NKX2-4 [4]; 9.61 upbm affinity estimate (log intensity, higher = more binding, comparable within an allelic series) in the assay with HOXA4 [5]; 9.65 upbm affinity estimate (log intensity, higher = more binding, comparable within an allelic series) with HOXC9 [15]; 9.41 upbm affinity estimate (log intensity, higher = more binding, comparable within an allelic series) in the assay with NKX2-4 [6]; 9.53 upbm affinity estimate (log intensity, higher = more binding, comparable within an allelic series) with NKX2-4 [7]; 9.65 upbm affinity estimate (log intensity, higher = more binding, comparable within an allelic series) with HOXA4 [8]. For the same sequence, the binding signal in the assay with HOXC9 [16] is 9.71 upbm affinity estimate (log intensity, higher = more binding, comparable within an allelic series); with MSX2 [22], 9.49 upbm affinity estimate (log intensity, higher = more binding, comparable within an allelic series); with HOXC9 [18], 9.6 upbm affinity estimate (log intensity, higher = more binding, comparable within an allelic series); with HOXA4 [9], 9.86 upbm affinity estimate (log intensity, higher = more binding, comparable within an allelic series); in the assay with MSX2 [23] it was 9.38 upbm affinity estimate (log intensity, higher = more binding, comparable within an allelic series); in the assay with NKX2-4 [10] it was 9.69 upbm affinity estimate (log intensity, higher = more binding, comparable within an allelic series). In addition, the binding signal with HOXC9 [20] is 9.64 upbm affinity estimate (log intensity, higher = more binding, comparable within an allelic series); with MSX2 [24], 9.56 upbm affinity estimate (log intensity, higher = more binding, comparable within an allelic series); in the assay with HOXA4 [11] it was 9.79 upbm affinity estimate (log intensity, higher = more binding, comparable within an allelic series).

On to GACGCTAC, for which the binding signal with CRX [1] was 8.4 upbm affinity estimate (log intensity, higher = more binding, comparable within an allelic series); with CRX [2] it was 8.38 upbm affinity estimate (log intensity, higher = more binding, comparable within an allelic series); with CRX [3], 8.27 upbm affinity estimate (log intensity, higher = more binding, comparable within an allelic series).

In the case of CACTAATC, the binding signal is 12.8 upbm affinity estimate (log intensity, higher = more binding, comparable within an allelic series) in the assay with CRX [1]; 12.6 upbm affinity estimate (log intensity, higher = more binding, comparable within an allelic series) with CRX [2]; 12 upbm affinity estimate (log intensity, higher = more binding, comparable within an allelic series) with CRX [3].

Values taken from publication PMC11006913.
